From article PMC5540273 (PLoS ONE, 2017)

Tests used:
DRAK1 = tested on: T1, DRAK1
T1 construct: gene STK17A

DRAK2 = tested on: T2, DRAK2
T2 construct: gene STK17B
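Also: kd values determined as follow-up on hits from a single-replicate KINOMEscan panel screen.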

Structure (SMILES): O=C(O)COc1ncnc2cc(-c3ccc4[nH]ncc4c3)sc12
- Kd (DRAK1): 250 nM
- Kd (DRAK2): 30 nM

Structure (SMILES): CSc1ccc(-c2cc3ncnc(SCC(=O)O)c3s2)cc1
- Kd (DRAK2): 3.8 nM
